In PubChem BioAssay:
Values without a mark were called inactive. The rule behind the calls is not given here.

What follows are compounds tested against Pantothenate synthetase (Mycobacterium tuberculosis (strain ATCC 25618 / H37Rv)) (UniProt P9WIL5) (assay: Coupled enzyme confirmation of inhibitors against recombinant Mtb PanC (AID 375;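 note: 0% = full reaction with vehicle and 100% = no enzyme background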)). Conditions: coupled enzyme assay; at 10 µM, stronger effect = higher value.
Chain of Pantothenate synthetase (Mycobacterium tuberculosis (strain ATCC 25618 / H37Rv)) (P9WIL5 whole entry, looked up): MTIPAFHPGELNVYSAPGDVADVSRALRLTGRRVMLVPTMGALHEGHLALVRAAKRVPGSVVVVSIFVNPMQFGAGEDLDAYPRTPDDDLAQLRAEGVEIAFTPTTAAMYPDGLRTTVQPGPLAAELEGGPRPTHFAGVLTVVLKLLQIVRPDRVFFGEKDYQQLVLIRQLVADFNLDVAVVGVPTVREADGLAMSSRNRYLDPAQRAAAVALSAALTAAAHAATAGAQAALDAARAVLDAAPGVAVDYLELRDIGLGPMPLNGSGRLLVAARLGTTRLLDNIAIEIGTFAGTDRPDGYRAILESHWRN
In the case of CCOc1cc(-c2nc(-c3ccccc3OC)no2)cc(OCC)c1OCC, the inhibition is reported as 12%. With CSc1c(CC(=O)NCCO)n(C)c2ccccc12 the inhibition was 0%. Work on Cc1ccc(-c2csc3ncn(-n4c(C)ccc4C)c(=O)c23)o1 yielded an inhibition of 0%. Work on Cc1cc(C(=O)Nc2sc3c(c2C#N)CCCCC3)cs1 yielded an inhibition of 0%. Work on CCC(=O)N1CCc2cc(OC)c(OC)cc2C1COc1ccc(C(=O)OC)cc1 (stereo not given) yielded an inhibition of 9%. c1ccc(-c2nnc(OCCN3CCOCC3)c3ccccc23)cc1 was tested, and the inhibition was 0%. COc1ccccc1NC(=O)Cn1nnc(-c2ccccc2NC(=O)c2ccco2)n1 was tested, and the inhibition was 0%. For CCOC(=O)C1=C(C)NC(C)=C(C(=O)OC)C1c1cccc(Cl)c1Cl (stereo not given), the inhibition was 4%. With COc1cccc(OCC(O)CN2CCN(CCO)CC2)c1 (stereo not given) the inhibition was 0%. COc1ccc(CNC(=O)C(c2ccco2)N(Cc2cccs2)C(=O)Cc2cccs2)cc1 (stereo not given) gave an inhibition of 0%. Compound O=C(Nc1cccc(F)c1)c1ccc2c(c1)OCO2 has an inhibition of 2%. Work on Cc1c(NC(=O)C2CCCNC2=O)c(=O)n(-c2ccccc2)n1C (stereo not given) yielded an inhibition of 0%. O=C(Nc1ccc2oc(Cc3ccc(Cl)cc3)nc2c1)c1cccnc1 showed an inhibition of 0%. With COc1ccc(NC(=O)N(C2CCCCC2)C2CCN(C(C)C)CC2)c(OC)c1 the inhibition was 0%. In the case of CCC(=O)c1ccc(OCC(O)CN2CCN(S(=O)(=O)N3CCCCC3)CC2)cc1 (stereo not given), the inhibition is reported as 1%. In the case of CSc1ccccc1NC(=O)c1c(Br)cnn1C, the inhibition is reported as 0%. Work on CSc1nnc(-c2ccccc2)n1C yielded an inhibition of 7%. With CS(=O)(=O)NCc1ccc(C(=O)NCc2ccccc2)cc1 the inhibition was 4%. In the case of Cc1c(/C(O)=C2/C(=O)C(=O)N(CCN3CCOCC3)C2c2cccnc2)cnn1-c1ccccc1 (stereo not given), the inhibition is reported as 1%. Compound CCC1(C)Cc2c(C#N)c(N)n(N)c(=S)c2CO1 (stereo not given) has an inhibition of 0%. In the case of COc1ccc(C2CC(c3ccc(C)cc3)Nc3ncnn32)cc1 (stereo not given), the inhibition is reported as 0%. With CCN(C(=O)CN1CCN(c2ccccc2OC)CC1)c1c(N)n(Cc2ccccc2)c(=O)[nH]c1=O the inhibition was 0%. CC(NC(=O)OCc1ccccc1)C(=O)N1CC(O)CC1C(=O)O (stereo not given) showed an inhibition of 0%. In the case of CCOc1cc(C2CC(=O)N3CN(C4CCCCC4)CSC3=C2C#N)ccc1O (stereo not given), the inhibition is reported as 0%. For COc1ccc(C(=O)N2CCCc3ccccc32)cc1, the inhibition was 0%. For O=C(c1ccco1)c1nnn(Cc2ccccc2)c1-c1ccccc1, the inhibition was 1%. For COc1ccc(-n2ncc3c(=O)n(CC(=O)OCc4ccccc4)cnc32)cc1, the inhibition was 0%. Cc1cc2c(c(=O)n1CCc1ccccc1)C(C(C)C)C(C#N)=C(N)O2 (stereo not given) showed an inhibition of 5%. CCn1cc(C(=O)NCC2CCCO2)c(=O)c2cc(S(=O)(=O)N(C)C3CCCCC3)ccc21 (stereo not given) showed an inhibition of 5%. In the case of CC(C)CC(c1nnnn1C(C)(C)C)N1CCN(C2CCCC2)CC1 (stereo not given), the inhibition is reported as 0%. O=C(Cn1cnc2c(cnn2-c2ccccc2)c1=O)NCCc1ccccc1 showed an inhibition of 0%. CCCCC(=O)NCCc1ccc(S(N)(=O)=O)cc1 gave an inhibition of 0%. For C=CCn1c(Br)nc2c1c(=O)[nH]c(=O)n2C, the inhibition was 0%. Cc1ccnc(NC(=O)C2CCC(CNc3c(N4CCCC4)c(=O)c3=O)CC2)c1 (stereo not given) showed an inhibition of 0%. COc1ccc(-c2c3c(=O)n(C)c(=O)n(C)c3cn2-c2cccc(OC)c2)cc1 showed an inhibition of 0%. With C1CCN=C(Nc2nc3c(s2)CCCC3)CC1 the inhibition was 3%. In the case of O=C(Nc1nccs1)c1cccc(NC(=O)C2CC2)c1, the inhibition is reported as 6%. In the case of Nc1c(Sc2ccccc2)c(=O)[nH]c(=O)n1Cc1ccccc1, the inhibition is reported as 0%. C#CC(CO)N(CCN(Cc1ccccc1)C(C#C)CO)Cc1ccccc1 (stereo not given) was tested, and the inhibition was 9%. For COCCNC(=O)C1CCCN(c2ncccn2)C1 (stereo not given), the inhibition was 0%.
